Test results reported in PubChem BioAssay (NCATS).
Where “and” joins values, the source holds several entries; their conditions need not be identical. Equal entries are not always repeated. Records with an inconclusive call do not appear. Some structures have more than one record in an assay (separate samples or runs), and their calls can disagree. Values without a mark were called inactive. Calls of active or inactive are those of the source. The call rests on the fitted dose curve; in most records, active means well fitted activation curve with a large enough effect; inconclusive means small, poorly fitted or top-dose-only effect; inactive means flat fitted curve, though single readings scatter.

Test: qHTS assay for environmental chemicals that activate the Aryl hydrocarbon Receptor (AhR) signaling pathway (AID 651777); further: nearly all actives have a fitted effect of over 15% in size; on activation: % of control where 0% means no effect
Conditions: 1A2-DRE human hepatoma cells, luciferase, 24 h; activation: stronger effect = higher value
Source text: National Center for Advancing Translational Sciences [NCATS]
NIH Chemical Genomics Center [NCGC]
U.S. Environmental Protection Agency [EPA]
National Institutes of Environmental Health Sciences [NIEHS]
National Toxicology Program [NTP]
The Aryl hydrocarbon Receptor (AhR) plays a critical role in the development of cancer or neoplasm and its formation is most likely due to genetic mutations and the influence of environment. Exposure to environmental pollutants such as polycyclic aromatic hydrocarbons (PAH), their halogenated derivatives and heterocyclic amines causes the induction of phase I and II enzymes. The transcriptional activation of CYP1A2 is directly regulated by AhR.
A cell based assay (1A2-DRE cells, developed by Puracyp, Inc., CA) was used to assess the activation of AhR. Human hepatoma cells were stably transfected with the dioxin response element (DRE) and CYP1A2 promoter fused to a luciferase gene. Increased luciferase activity can be used to identify the compounds that cause the induction of CYP1A2 and AhR activation.
1,200 cells in 5 uL/well were dispensed into white wall/solid bottom 1536-well plates using a Multidrop Combi (Thermo Scientific) dispenser. Following transfer of 23 nL compound or DMSO vehicle by a pin tool, the plates were incubated 24 hr at 37 C and 5% CO2. 5 ul One-Glo (Promega) was then added to each well and following 30 min incubation at room temperature, luciferase activity was quantified on a ViewLux CCD-based plate reader.
Potency means the concentration at half of the fitted maximal effect.

Row | SMILES | activation | Potency
1 | ClC1C(Cl)C(Cl)C(Cl)C(Cl)C1Cl (stereo not given) | 1.78% [middle of 4 runs] | –
2 | CCCCCCCCOC(=O)c1ccccc1C(=O)OCCCCCCCC | -0.0695% and 0.763% | –
3 | O=C/C=C/c1ccccc1 | 2.17% and 1.64% | –
4 | CCOP(=O)(OCC)O/C(=C/Cl)c1ccc(Cl)cc1Cl | 3.76% | 50.1 µM (active)
5 | C[CH2][Hg][S]c1ccccc1C(=O)O | -11.2% | –
6 | COc1ccc2c(c1OC)C(=O)OC2C1c2cc3c(cc2CCN1C)OCO3 (stereo not given) | 0.0911% | –
7 | CCCCCl | -0.771% | –
8 | O=C1C2CC=CCC2C(=O)N1SC(Cl)(Cl)Cl (stereo not given) | -4.61% and -3.77% and 2.69% | –
9 | C[C@H]1CC[C@@H]2[C@@H](C)[C@H]3[C@H](C[C@H]4[C@@H]5CC=C6CC(O[C@@H]7O[C@H](CO)[C@H](O)[C@H](O[C@@H]8O[C@H](CO)[C@@H](O)[C@H](O)[C@H]8O)[C@H]7O[C@H]7O[C@@H](C)[C@H](O)[C@@H](O)[C@H]7O)CC[C@]6(C)[C@H]5CC[C@]34C)N2C1 (stereo not given in full) | -8.71% | –
10 | [O]=[Cr](=[O])([OH])[O][Cr](=[O])(=[O])[OH] | 0.789% and 0.878% and -0.644% | –
11 | O=Cc1ccco1 | -0.549% | –
12 | O=C1C[C@@H]2OCC=C3CN4CC[C@]56c7ccccc7N1[C@H]5[C@H]2[C@H]3C[C@H]46 | 0.363% | –
13 | C=CCN=C=S | 0.264% | –
14 | O=C(O)c1cc[c]([Hg][Cl])cc1 | -2.48% | –
15 | ClCC1CO1 (stereo not given) | -0.99% | –
16 | N#CN | 1.29% | –
17 | O=c1[nH]c(=O)n(Cl)c(=O)n1Cl | -2.06% | –
18 | COCC(C)N(C(=O)CCl)c1c(C)csc1C (stereo not given) | -1.87% | –
19 | O=C1C=CC(=O)C=C1 | 1.56% | –
20 | C[C@H]1CCC[C@H](O)CCCCCc2cc(O)cc(O)c2C(=O)O1 | -1.64% | –

Row | SMILES | activation | Potency
21 | O=[N+]([O-])c1ccc(F)c([N+](=O)[O-])c1 | 0.408% | –
22 | [Cl-].[Cl-].[Hg+2] | 1.68% | –
23 | COC1=CC(=O)O[C@@H](/C=C/c2ccccc2)C1 | 1.75% | –
24 | S=C=S | 0.646% | –
25 | O=C1CCO1 | 1.44% | –
26 | O=[N+]([O-])C(Br)(CO)CO | 5.58% | –
27 | C#CCN1CC(=O)N(COC(=O)C2C(C=C(C)C)C2(C)C)C1=O (stereo not given) | 3.63% | –
28 | O=[N+]([O-])c1ccccc1 | -1.49% and 0.199% | –
29 | CC(C)CCON=O | -0.695% | –
30 | C[C@]12CCC(=O)C[C@@H]1CC[C@@H]1[C@@H]2CC[C@]2(C)[C@@H](O)CC[C@@H]12 | -0.925% and -0.613% | –
31 | ClC(Cl)(Cl)Cl | -0.636% and 0.214% | –
32 | [O]=[Cd] | 0.231% | –
33 | Oc1cc(Cl)c(Cl)cc1Cl | 3.21% and 2.24% | –
34 | O=CC=O | -1.42% | –
35 | CC[C@H](C)[C@H]1O[C@]2(C=C[C@@H]1C)C[C@@H]1C[C@@H](C/C=C(\C)[C@@H](O[C@H]3C[C@H](OC)[C@@H](O[C@H]4C[C@H](OC)[C@@H](O)[C@H](C)O4)[C@H](C)O3)[C@@H](C)/C=C/C=C3\CO[C@@H]4[C@H](O)C(C)=C[C@@H](C(=O)O1)[C@]34O)O2 | -12.2% | –
36 | Clc1ccccc1Cl | -0.403% | –
37 | CCCSP(=O)(OCC)SCCC | -2.38% | –
38 | NNC(N)=O | 0.598% | –
39 | ClC=C(Cl)Cl | 3.37% and -2.62% | –
